Compound activity from PubChem BioAssay.
Compounds with a hit are over-represented: about 19% of the library has one in this group of screens.
IL1B secr inh = blocks inflammasome-driven IL-1 beta release; THP-1 LPS/ATP IL-1B secretion, AlphaLISA, 16 h; stronger effect = lower value; activity change, % at 57.5 µM; 4.7% of 360,000 active; AID 743279; in the data active means activity change below about -50%; inconclusive means mostly about -30% to -49%; further: on the % scale 0 is the no-effect control and ±100 the full control effect
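Secreted IL-1B measured by AlphaLISA bead assay after 16 h compound exposure of THP-1 cells; compounds (final up to 57.5 uM) added 1 h before LPS (250 ng/mL) and ATP (1.25 mM) stimulation; lower signal means less secretion.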
TDP1 block = TDP1 (human) enzyme inhibition | AID 485290 | recombinant TDP1, AlphaScreen DNA substrate cleavage | Potency, µM (doses to about 130 µM), without a hit: top-dose activity change, negative = inhibition, usual class: inhibitors | Q9NUW8 | 0.28% of 350,000 active; further: potency means the concentration at half of the fitted maximal effect; on the % scale 0 is the no-effect control and ±100 the full control effect; nearly all actives have a fitted effect of over 40% in size
Target sequence (Q9NUW8 whole entry, looked up): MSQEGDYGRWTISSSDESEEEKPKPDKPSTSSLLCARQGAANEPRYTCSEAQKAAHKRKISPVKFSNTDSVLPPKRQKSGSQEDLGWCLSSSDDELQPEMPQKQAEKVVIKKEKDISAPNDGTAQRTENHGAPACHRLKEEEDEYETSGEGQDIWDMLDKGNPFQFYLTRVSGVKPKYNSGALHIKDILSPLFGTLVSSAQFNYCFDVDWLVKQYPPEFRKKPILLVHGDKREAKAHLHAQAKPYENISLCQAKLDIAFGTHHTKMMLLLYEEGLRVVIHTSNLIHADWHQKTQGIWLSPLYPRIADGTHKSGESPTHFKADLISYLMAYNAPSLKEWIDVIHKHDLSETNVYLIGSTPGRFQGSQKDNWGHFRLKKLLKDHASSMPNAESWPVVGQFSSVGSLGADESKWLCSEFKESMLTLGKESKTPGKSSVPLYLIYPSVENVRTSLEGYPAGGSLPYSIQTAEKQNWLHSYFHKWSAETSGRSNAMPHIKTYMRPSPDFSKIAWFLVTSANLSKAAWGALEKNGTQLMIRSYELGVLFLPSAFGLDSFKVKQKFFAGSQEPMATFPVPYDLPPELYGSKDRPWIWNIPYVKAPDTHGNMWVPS
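Recombinant E. coli-expressed Tdp1 (1 nM) preincubated with compound 15 min at RT, then 5'-biotin/3'-phosphotyrosine-FITC DNA substrate (15 nM) added for 5 min. AlphaScreen beads (10 ug/ml) added, 10 min RT; tyrosine-FITC cleavage read as signal loss.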
HepG2 tox = HepG2 cytotoxicity, counter-screen for TGF-b inhibitors. HepG2 CAGA-GFP viability, ATP luminescence, 18 h. Potency, µM (titrated, usually from 46.1 µM), for inactives: at the highest dose activity change, negative = cytotoxicity, hits mostly cytotoxic. 0.76% of 410,000 active. AID 588856; further: potency means the concentration at half of the fitted maximal effect
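CellTiter-Glo luminescence gave cytotoxicity after 18 hours at 37 degrees C. The cells were HepG2 CAGA-GFP in 1% FBS DMEM, stimulated with 500 pg/mL TGF-beta after compound addition. %Activity was normalised to no-cell wells (complete cell-killing) and DMSO (no toxicity), and curves were fitted and classified.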
DT40 TDP1 CPT = growth inhibition of DT40 Tdp1-/-;hTDP1 cells with camptothecin (screen for TDP1 inhibitors); Potency, µM (series often up to 46.2 µM), without a hit: top-dose activity change, negative = growth inhibition, actives largely listed as inhibitors; chicken DT40 Tdp1-/-;hTDP1 cells + 20 nM CPT, ATP luminescence, 48 h; 12% of 420,000 active; further: potency means the concentration at half of the fitted maximal effect; on the % scale 0 is the no-effect control and ±100 the full control effect; nearly all actives have a fitted effect of over 55% in size
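Cell growth measured by CellTiter-Glo luminescence after a minimum 48 h, 37 C compound exposure with 20 nM CPT in Tdp1-knockout DT40 cells stably expressing hTDP1, seeded 400/well; qHTS titration format.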
TDP1 cell noCPT = qHTS for Inhibitors of human tyrosyl-DNA phosphodiesterase 1 (TDP1): qHTS in cells in absence of CPT | Potency, µM (titrated, usually from 46.2 µM), for inactives: at the highest dose activity change, negative = growth inhibition, most hits filed as inhibitors | AID 686978, 2013 | DT40 Tdp1-/- hTDP1 cells, no CPT, ATP luminescence, 48 h | 15% of 420,000 active; further: potency means the concentration at half of the fitted maximal effect; on the % scale 0 is the no-effect control and ±100 the full control effect; nearly all actives have a fitted effect of over 55% in size
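Growth kinetics read by CellTiter-Glo luminescence after ≥48 hr at 37 °C. Cells: DT40 Tdp1-/- stably carrying human TDP1, 400 per well, compound exposure in the absence of CPT (DMSO vehicle).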
TGFb inhibitor = inhibitors of TGF-b signaling; Potency, µM (highest dose often 46.1 µM), for the others: top-dose activity, negative = inhibition, actives largely listed as inhibitors; HepG2 CAGA-GFP TGF-b/SMAD3 reporter, GFP fluorescence, 18 h; TGF-beta stimulated, 500 pg/mL final; 1.2% of 410,000 active; further: potency means the concentration at half of the fitted maximal effect; on the % scale 0 is the no-effect control and ±100 the full control effect; nearly all actives have a fitted effect of over 65% in size
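Per well, imaged GFP fluorescence of HEPG2 CAGA-GFP cells gives the signal; cells get compound, then TGF-beta (500 pg/mL final), 18 h at 37 degrees C; %Activity versus -TGF-beta and +DMSO controls.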
The depositor's hits bear a star; u = inconclusive; x = no result given; ! = not active in a repeat; [ ] = dose if it differs, or a comment. Unless noted, the call rests on the fitted dose curve; in most records, active means well fitted curve in the direction sought with a large enough effect; inconclusive means small, poorly fitted or top-dose-only effect, or another doubt; inactive means no such curve, though single readings can be large; an effect the other way counts as inactive or inconclusive.

SMILES | IL1B secr inh | TDP1 block | HepG2 tox | DT40 TDP1 CPT | TDP1 cell noCPT | TGFb inhibitor
CC(Sc1nc2ccccc2s1)C(=O)NC1CCCc2ccccc21 (stereo not given) | u | 1% | 9% | u | 23µM* | -14%
Cc1ccc(NC(=O)C(=O)NCCCN2CCOCC2)cc1C | x | x | -1% | 3% | 5% | 0%
Cc1ccc(/C=N/n2c(-c3ccc(Cl)cc3)n[nH]c2=S)s1 | 19 | x | -31% | u | 16µM* | -14%
O=C1O[C@@H]2[C@@H](O)[C@H](O)O[C@@H]2[C@H]1O | x | x | x | 10% | 0% | x
O=C(c1cccs1)n1nc(-c2ccccc2)nc1NCc1ccco1 | -16 | 0%[56.1 µM] | -11% | 21µM* | u | -9%
CCCCCC(=O)N/N=C(\C)c1ccccn1 | 47 | 6% | -6% | 5.8µM* | 5.8µM* | -29%
CCN(CC(=O)NCc1ccc(Cl)cc1)C(=O)c1cccc(S(=O)(=O)Nc2ccc(OC)cc2)c1 | -8 | 0% | -18% | u | 10µM* | 0%
CCOc1ccc(CCNC(=O)c2cc3sc(Cl)cc3n2C)cc1OCC | 15 | 0% | 0% | u | u | -14%
C[C@H](CO)N1C[C@H](C)[C@@H](CN(C)Cc2ccccc2)Oc2c(NC(=O)C3CCCCC3)cccc2C1=O | -72* | 4% | -10% | u | u | u
Cc1cccc(C2=Nc3ccccc3N=C(c3cc(Cl)ccc3O)C2)c1 | x | 0%[12.3 µM] | 5% | u | u | -17%
Cn1nc(-c2ccccc2)cc1NC(=O)c1ccc(Cl)cc1 | -15 | x | -3% | -30% | -18% | 5%
Cc1ccc(O)c(NC(=O)c2cc3nc4c(c(C(F)(F)F)n3n2)CCc2ccccc2-4)c1 | -51* | 2% | 2% | u | 23µM* | -15%
O=S(=O)(c1ccc(Br)cc1)c1nc(-c2ccccc2)oc1NCCN1CCOCC1 | -61* | 9% | -10% | u | u | -3%
Cn1c(SCc2nc(-c3ccccc3)no2)nnc1-c1cccs1 | 3 | -1%[56.1 µM] | 0% | -22% | 2% | 25%
COc1cccc(-n2cnnc2SCC(=O)NC2CC2)c1 | 2 | 3% | 0% | 4% | 1% | -4%
CCC(=O)N1c2ccccc2C(N(C(=O)CC)c2ccccc2)CC1C (stereo not given) | 110 | x | -3% | u | 9.2µM* | 27%
COc1ccc(Cl)cc1NC(=O)C/C(C)=N/NC(=O)COc1ccc(C)cc1 | -17 | x | -1% | -27% | -12% | -11%
CC[C@H](CC[C@@H](C)[C@H]1CC[C@H]2[C@@H]3CC=C4C[C@@H](O)CC[C@]4(C)[C@H]3CC[C@]12C)C(C)C | x | x | x | 7% | 4% | x
COc1cccc(/C=N/NC(N)=S)c1OCc1ccccc1Cl | -14 | 7% | 8% | 2.9µM* | 4.1µM* | -15%
COc1ccc(C(=O)c2cn(Cc3ccccc3)c3ccccc3c2=O)cc1OC | x | 6% | -43% | 21µM* | u | u
Cc1cc(C)n(-c2nc3ccccc3c(=O)n2OCC(=O)OCc2ccccc2)n1 | 73 | 1% | -12% | 5.8µM* | 5.8µM* | -27%
O=C(Nc1ccc(F)c(Cl)c1)C1CCN(c2ncccn2)CC1 | x | 2% | -28% | -20% | 2% | -28%
CC(=O)N1CCc2cc(S(=O)(=O)NC(C(=O)Nc3ccc(C)cc3C)C(C)C)ccc21 (stereo not given) | x | 0% | -18% | -4% | u | -10%
Cc1cc(OCCCCN2C(=O)NC(C)(C)C2=O)ccc1[N+](=O)[O-] | -10 | -4% | -33% | u | 12µM* | 3%
Cc1nc2cccnc2n1-c1cccc(C(=O)N2CCN(c3ccc(Cl)cc3)CC2)c1 | x | 0% | -41% | 5.8µM* | 2.6µM* | 0%
SMILES | IL1B secr inh | TDP1 block | HepG2 tox | DT40 TDP1 CPT | TDP1 cell noCPT | TGFb inhibitor
Cc1cc(-c2ccc(C)c(S(=O)(=O)NCCCN3CCCCCC3)c2)on1 | -51* | 4% | -10% | -24% | -28% | 1%
Clc1ccccc1-c1cnc2sc(NCc3ccc4c(c3)OCO4)nn12 | -6 | x | -48% | u | 15µM* | -4%
COc1ccc(OC)c(S(=O)(=O)Nc2cc3c(cc2C)n(C)c(=O)c(=O)n3C)c1 | x | 7% | 3% | -14% | -25% | u
Cc1ccc2c(CC(=O)N(C)c3c(N)n(Cc4ccccc4)c(=O)[nH]c3=O)coc2c1 | 17 | 4%[0.505 µM] | -14% | -2% | -19% | -15%
Cc1cccc(OCC(=O)NC2CCCc3ccccc32)c1C (stereo not given) | 25 | 1% | -19% | u | 16µM* | u
COc1ccc(CNC(=O)C(Cc2ccccc2)NS(=O)(=O)c2ccc3c(c2)CCN3C(C)=O)cc1 (stereo not given) | x | 0% | -6% | -1% | -13% | 14%
COC(=O)CC1C(C)(C)C2(O)OC34CC2C(=O)[C@@]1(C)C3CC[C@]1(C)C4=CC(=O)OC1c1ccoc1 (stereo not given in full) | x | 10%[56.1 µM] | x | u | u | x
Nc1nc2ccc(Cl)cc2cc1C(=O)NCCc1ccc(O)cc1 | -7 | x | x | u | 18µM* | x
O=c1cnc2cnc(Oc3ccccc3)nc2n1C1CC1 | x | x | x | -2% | -1% | x
O=C(CCc1ccc(S(=O)(=O)N2CCOCC2)cc1)Nc1nc(COc2ccccc2)cs1 | u | -1% | -19% | 15µM* | u | -21%
COc1ccc(CCNC(=O)CCCCn2c(=O)c3ccccc3n(CC(=O)Nc3ccccc3C)c2=O)cc1OC | x | 1% | -18% | -10% | 1% | 8%
COc1ccccc1CNS(=O)(=O)c1ccc(NC(C)=O)cc1 | 23 | 3% | 0% | -28% | u | -15%
C#Cc1ccc2c(c1)C(=O)N(C)Cc1c(C(=O)OCCCOC(=O)c3ncn4c3CN(C)C(=O)c3cc(C#C)ccc3-4)ncn1-2 | x | 8% | x | x | x | x
CS/C(=N\S(=O)(=O)c1ccccc1)c1ccccc1 | -13 | 2% | 1% | 7% | -28% | 6%
CC1CC1C(=O)Nc1ccc(S(=O)(=O)N2CCCCC2)cc1 (stereo not given) | 14 | 5% | -2% | 23µM* | 21µM* | -13%
C[C@@H]1CCCCO[C@@H](CN(C)Cc2ccccc2)[C@@H](C)CN([C@H](C)CO)C(=O)c2cc(NC(=O)Nc3cccc4ccccc34)ccc2O1 | 20 | x | -17% | -12% | 21µM* | -3%
CN(C)c1ccc(NC(=O)c2ccc([N+](=O)[O-])cc2Cl)cc1 | -4 | 0% | -5% | 9% | -22% | -3%
